# Data reported in PubChem BioAssay (EPA / NIEHS).
# Values joined by “and” are separate entries in the source; they are usually repeats but may differ in a detail not shown here. Identical values can stand only once. Where a structure was tested more than once in an assay, its records may differ in their call. Active and inactive are the calls of the source. How the source made its calls: active means hit-call score of the fitted dose curve at least 0.9, where 1 is the maximum; inactive means score below 0.9.
# Assay: ATG_NFI_CIS: Attagene CIS-FACTORIAL HepG2 Assay for human Nuclear Factor I (NFI) (AID 2282989)
# Settings: HepG2 cis-regulatory reporter, NFI response element transcription; actives raise or lower the signal
# Protocol: ATG_CIS is a cell-based, multiplexed-readout assay that uses HepG2, a human liver cell line, with measurements taken at 24 hours after chemical dosing in a 24-well plate.ATG_NFI_CIS is one of 52 assay component(s) measured or calculated from the ATG_CIS assay. It is designed to make measurements of mRNA induction, a form of inducible reporter, as detected with fluorescence intensity signals by Reverse transcription polymerase chain reaction (RT-PCR) and Capillary electrophoresis technology.Data from the assay component ATG_NFI_CIS was analyzed into 1 assay endpoint. This assay endpoint, ATG_NFI_CIS, was analyzed with bidirectional fitting relative to DMSO as the negative control and baseline of activity. Using a type of inducible reporter, measures of mRNA for gain or loss-of-signal activity can be used to understand the reporter gene at the transcription factor-level as they relate to the gene NFIA. Furthermore, this assay endpoint can be referred to as a primary readout, because this assay has produced multiple assay endpoints where this one serves a reporter gene function. To generalize the intended target to other relatable targets, this assay endpoint is annotated to the dna binding intended target family, where the subfamily is nuclear factor I.
# Human liver HepG2 cells are transiently transfected with multiple reporter transcription units (MRTUs) in 6-well plates using FuGene 6 reagent (Roche; 3 ml FuGene/1 mg DNA). The MRTU constructs are regulated by a cis-regulating element (promoter). […] A major difference between the CIS and TRANS system is that in CIS activities of endogenous TFs are measured, whereas the TRANS assay evaluates changes in activities of exogenous, chimeric NR-Gal4 proteins. […] At the end of 24 hour incubation, total RNA was isolated using TriZol reagent (Invitrogen). The isolated RNA is then reverse-transcribed using oligo(dT) primer and Mo-MLV reverse transcriptase (Invitrogen) with DNAse I (Ambion) treatment for 30 min. The one-tenth of the produced cDNA was amplified by PCR using Taq DNA polymerase (Invitrogen) and two reporter sequence-specific primers. The PCR products were fluorescently labeled by primer extension with 6-arboxyfluorescein (6-FAM) 5'-labeled reporter sequence-specific primer (2 min at 95 C, 20 s at 68 C and 10 min at 72 C) and these products were digested with 5U of HpaI (New England Biolabs) for 2h at 37 C. The fragments were purified using Qiaquick PCR columns (Qiagen), analyzed on an ABI 3130xL genetic analyzer (Applied Biosystems) with peak positions identified by using a set of X-rhodamine (ROX)-labeled MapMarker1000 molecular weight standards (BioVentures). The raw capillary electrophoresis data was processed using Attagraph software (Attagene).
Compound,outcome,AC50
Cc1ccccc1CO[C@@H]1C[C@@]2(C(C)C)CC[C@]1(C)O2,inactive,–
ClC1=C(Cl)[C@]2(Cl)[C@@H]3[C@@H](Cl)[C@H]4O[C@H]4[C@@H]3C1(Cl)C2(Cl)Cl,–,65.1 µM (active)
O=C(O)C(F)(F)C(F)(F)C(F)(F)C(F)(F)C(F)(F)C(F)(F)C(F)(F)C(F)(F)C(F)(F)F,inactive,–
Nc1ccc(-c2ccc(N)cc2)cc1,inactive,–
C[C@]12CCC(=O)C=C1CC[C@@H]1[C@@H]2CC[C@]2(C)C(=O)CC[C@@H]12,inactive,–
CN(C)CCO,inactive,–
O=NN(c1ccccc1)c1ccccc1,inactive,–
Cc1cccc([N+](=O)[O-])c1,inactive,–
ClC1=C(Cl)[C@]2(Cl)[C@@H]3[C@@H]4C[C@@H]([C@H]5O[C@@H]45)[C@@H]3[C@@]1(Cl)C2(Cl)Cl,inactive,–
CCC(=O)O[C@H]1CC[C@H]2[C@@H]3CCC4=CC(=O)CC[C@]4(C)[C@H]3CC[C@]12C,inactive,–
CCOCCOC(C)=O,inactive,–
Clc1ccc(C(c2ccccc2Cl)C(Cl)(Cl)Cl)cc1 (stereo not given),inactive,107 µM (active) and 70.5 µM (active)
Oc1c(Cl)c(Cl)c(Cl)c(Cl)c1Cl,inactive,27.4 µM (active) and 51 µM (active)
CCC(C)c1cc([N+](=O)[O-])cc([N+](=O)[O-])c1O (stereo not given),inactive,–
C1CC2OC2CC1C1CO1 (stereo not given),inactive,–
ClC(Cl)=C(c1ccc(Cl)cc1)c1ccc(Cl)cc1,–,100 µM (active) and 114 µM (active) and 152 µM (active)
CC(C)(c1ccccc1)c1ccc(O)cc1,inactive,49.6 µM (active)
CC1=C2C[C@H]3[C@@H](CC=C4C[C@@H](O)CC[C@@]43C)[C@@H]2CC[C@]12O[C@@H]1C[C@H](C)CN[C@H]1[C@H]2C,inactive,–
CC(C)(O)C(=O)Nc1ccc([N+](=O)[O-])c(C(F)(F)F)c1,inactive,–

Compound,outcome,AC50
CCNc1nc(NC(C)C)nc(SC)n1,inactive,–
CO/C=C(/C(=O)OC)c1ccccc1COc1cccc(C(F)(F)F)n1,inactive,–
C=CC(=O)NCNC(=O)C=C,inactive,–
CCOP(=S)(OCC)SCSC(C)(C)C,inactive,–
CCCCCCCCOC(=O)c1ccccc1C(=O)OCCCCCCCC,inactive,–
CCCCCCCCCC[N+](C)(C)CCCCCCCCCC,inactive,–
NS(=O)(=O)C(F)(F)C(F)(F)C(F)(F)C(F)(F)C(F)(F)C(F)(F)C(F)(F)C(F)(F)F,–,44.3 µM (active) and 37.1 µM (active) and 50 µM (active)
O=S(=O)(O)C(F)(F)C(F)(F)C(F)(F)C(F)(F)C(F)(F)C(F)(F)F,inactive,–
Cc1ccccc1O,inactive,–
Sc1ccccc1,inactive,–
N#Cc1ccc(N(CC(N)=O)CC(F)(F)F)cc1C(F)(F)F,inactive,–
CCCN(CCC)N=O,inactive,–
CC(C)C(=O)OCC(C)(C)C(OC(=O)C(C)C)C(C)C (stereo not given),inactive,–
O=C(NC(=O)c1c(F)cccc1F)Nc1cc(Cl)c(OC(F)(F)C(F)F)c(Cl)c1,inactive,–
Cc1cccc(C)c1N,inactive,–
c1cc2ccc3cccc4ccc(c1)c2c34,inactive,–
O=C(O)C(F)(F)C(F)(F)C(F)(F)C(F)(F)C(F)(F)F,inactive,–
ClC1=C(Cl)[C@]2(Cl)[C@@H]3[C@H]4C[C@H]([C@@H]5O[C@H]45)[C@@H]3[C@@]1(Cl)C2(Cl)Cl,inactive,–
